# Whole data set: some 1,100 compounds, median “Renilla luciferase signal (cell health) relative to plate median” near 0.97, cut for the highest 2% near 1.6. The sample as a whole holds a higher share of the highest values than the screen did.
# Test system: HEK293T (UBE3A T485A transfected, BAR Wnt reporter)
# Test: Renilla luciferase signal (cell health) relative to plate median (fold (linear ratio)); higher = higher Renilla signal
# Conditions: 24 h
# In short: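 Chemicals at 0.01–100 uM were left on transfected HEK293T cells for 24 h, after a four-hour wait following transfection. The cells held a BAR firefly luciferase Wnt reporter, TK-Renilla and an expression plasmid. Wnt activity, as the firefly/Renilla ratio from a Dual-Glo luciferase readout, and cell health, as raw Renilla, were median-centred within each plate. Results average four biological replicates.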
SMILES,Renilla luciferase signal (concentration: 0.01 uM),Renilla luciferase signal (concentration: 0.1 uM),Renilla luciferase signal (concentration: 1 uM),Renilla luciferase signal (concentration: 10 uM),Renilla luciferase signal (concentration: 100 uM)
CCCCCOC(=O)c1ccccc1C(=O)OCCCCC [Dipentyl phthalate],–,0.95,0.861,0.91,1.18
"Cc1ccc(N)cc1N [2,4-Diaminotoluene]",–,1.12,1.22,1.09,1.45
CCC(C)(CC)c1cc(NC(=O)c2c(OC)cccc2OC)on1 [Isoxaben],0.906,0.789,0.94,0.964,0.549
CS(=O)(=O)c1cc(C(F)(F)F)ccc1C(=O)c1cnoc1C1CC1 [Isoxaflutole],0.938,0.74,0.954,0.778,2.79
COCc1cnc(C2=NC(C)(C(C)C)C(=O)N2)c(C(=O)O)c1 (stereo not given) [Imazamox],0.649,0.799,0.965,0.977,2.3
CC(C)=CC1C(C(=O)OCc2coc(Cc3ccccc3)c2)C1(C)C (stereo not given) [Resmethrin],1.12,1.04,0.974,1.01,0.166
N#Cc1c(Cl)cccc1Cl [Dichlobenil],0.873,0.853,1.03,0.992,1.96
CCOP(=O)(OCC)Oc1cc(C)nc(C(C)C)n1 [Diazoxon],1.03,0.822,0.982,0.982,1.37
"CC(C)(c1ccccc1)c1ccc(O)c(C(C)(C)c2ccccc2)c1 [2,4-Bis(1-methyl-1-phenylethyl)phenol]",–,0.856,0.888,1.05,1.14
CN(C)C(=O)Nc1ccc(Cl)cc1 [Monuron],–,1.07,1.08,1.08,0.972
Cc1[nH]c(=O)n(C(C)(C)C)c(=O)c1Cl [Terbacil],0.884,0.706,0.903,0.738,1.53
ClC(Cl)(Cl)c1ccccc1 [Benzotrichloride],–,0.82,0.9,0.872,1.04
Fc1ccc(Oc2ccnc3cc(Cl)cc(Cl)c23)cc1 [Quinoxyfen],0.918,0.865,0.93,1.03,0.994
O=P(Oc1ccccc1)(Oc1ccccc1)Oc1ccccc1 [Triphenyl phosphate],–,0.815,0.778,0.825,1.02
COP(=O)(OC)O/C(C)=C/C(=O)N(C)C [Dicrotophos],1.19,1.16,0.994,1.09,1.78
"CCCCCCCCCc1ccc(O)cc1 [4-Nonylphenol, branched]",–,1,0.945,1.06,0.973
CCCCNC(=O)OCC#CI [3-Iodo-2-propynyl-N-butylcarbamate],0.922,0.986,0.947,0.822,0.0151
CC(Cc1ccc(OCC(=O)O)cc1)NCC(O)c1csc(C(F)(F)F)n1 (stereo not given),–,0.796,0.849,0.912,1.28
CCOC(=O)C(C)OC(=O)c1cc(Oc2ccc(C(F)(F)F)cc2Cl)ccc1[N+](=O)[O-] (stereo not given) [Lactofen],0.928,0.611,0.876,0.801,0.32
CCOC(=O)c1ccccc1C(=O)OCC [Diethyl phthalate],–,0.834,0.893,0.976,1.05
"Nc1ccc(Cl)cc1N [4-Chloro-1,2-diaminobenzene]",–,1.05,0.965,0.612,0.0486
[OH][Sn]([c]1ccccc1)([c]1ccccc1)[c]1ccccc1 [Triphenyltin hydroxide],0.857,0.622,0.135,0.0103,0.0121

SMILES,Renilla luciferase signal (concentration: 0.01 uM),Renilla luciferase signal (concentration: 0.1 uM),Renilla luciferase signal (concentration: 1 uM),Renilla luciferase signal (concentration: 10 uM),Renilla luciferase signal (concentration: 100 uM)
CCOP(=O)(OCC)Oc1nc(Cl)c(Cl)cc1Cl [Chlorpyrifos oxon],0.952,1.24,1.07,0.919,0.0737
[Na+].[O-][Cl+][O-] [Sodium chlorite],–,1.07,0.996,1.06,1.34
O=S1OCC2C(CO1)C1(Cl)C(Cl)=C(Cl)C2(Cl)C1(Cl)Cl (stereo not given) [Endosulfan],1.05,1.05,1.02,1.13,1.06
Cc1cnc(C2=NC(=O)C(C)(C(C)C)N2)c(C(=O)O)c1 (stereo not given) [Imazapic],1.11,1.17,1.18,1.14,1.72
O=C1C2(Cl)C3(Cl)C4(Cl)C(Cl)(Cl)C5(Cl)C3(Cl)C1(Cl)C5(Cl)C24Cl (stereo not given) [Kepone],–,1.03,0.982,1,1.33
O=[As][O-].[Na+] [Sodium arsenite],0.746,0.622,0.288,0.0446,0.0136
CO/C=C(/C(=O)OC)c1ccccc1COc1cccc(C(F)(F)F)n1 [Picoxystrobin],–,0.76,0.879,0.82,0.465
O=C(O)CNCP(=O)(O)O [Glyphosate],0.796,0.874,0.905,1.07,2.5
CSC1=N[C@@](C)(c2ccccc2)C(=O)N1Nc1ccccc1 [Fenamidone],0.641,0.774,0.785,0.525,0.165
CSC(=O)c1c(C(F)F)nc(C(F)(F)F)c(C(=O)SC)c1CC(C)C [Dithiopyr],0.664,0.813,0.927,0.835,1.14
[N-]=[N+]=[N-].[Na+] [Sodium Azide],1.38,–,1.01,1.05,–
"CCC(C)(C)c1ccc(O)c(C(C)(C)CC)c1 [2,4-Bis(2-methylbutan-2-yl)phenol]",–,1.05,1.07,0.955,1.13
c1cc2c3c(cccc3c1)CC2 [Acenaphthene],–,1.17,1.26,1.14,1.68
[N-]=[N+]=[N-].[Na+] [Sodium azide],–,1.11,–,–,1.29
CCOP(=S)(OCC)OC(Cl)C(Cl)(Cl)Cl (stereo not given) [Chlorethoxyfos],0.648,0.673,0.754,0.769,1.03
O=S(=O)(O)C(F)(F)C(F)(F)C(F)(F)C(F)(F)C(F)(F)C(F)(F)C(F)(F)C(F)(F)F,0.967,0.956,0.993,0.948,0.944
COP(=S)(OC)Oc1nc(Cl)c(Cl)cc1Cl [Chlorpyrifos-methyl],1.5,1.18,1.01,1.04,0.838
CC(C)OC(=O)Nc1cccc(Cl)c1 [Chlorpropham],0.728,0.618,0.828,0.81,0.766
O=C(O)c1c(Cl)ccc2cc(Cl)cnc12 [Quinclorac],1.12,1.11,0.984,1.04,1.88
COP(N)(=O)SC (stereo not given) [Methamidophos],1.08,0.989,1.14,1.04,2.27
c1cc2ccc3cccc4ccc(c1)c2c34 [Pyrene],–,0.967,0.928,1.05,0.889
O=Cc1ccco1 [Furfural],–,1.24,1.36,1.2,1.45

SMILES,Renilla luciferase signal (concentration: 0.01 uM),Renilla luciferase signal (concentration: 0.1 uM),Renilla luciferase signal (concentration: 1 uM),Renilla luciferase signal (concentration: 10 uM),Renilla luciferase signal (concentration: 100 uM)
O=[N+]([O-])c1ccc(Cl)cc1 [1-Chloro-4-nitrobenzene],–,0.98,0.976,0.993,1.1
COc1ccc(O)c(C(C)(C)C)c1 [2-tert-Butyl-4-methoxyphenol],–,0.947,0.971,1.22,1.03
CNC(=S)[S-].O.O.O.[Na+] [Metam-sodium hydrate],1.32,1.02,1.07,1.06,1.67
CC(C)Oc1cccc(NC(=O)c2ccccc2C(F)(F)F)c1 [Flutolanil],0.958,0.913,0.934,0.913,1.07
O=[N+]([O-])/N=C1\NCCN1Cc1ccc(Cl)nc1 [Imidacloprid],0.993,1.11,0.934,0.949,1.15
O=C1c2ccccc2C(=O)N1SC(Cl)(Cl)Cl [Folpet],1.08,1.03,1.08,1.17,0.0353
ClC(Cl)c1ccccc1 [Benzal chloride],–,1.11,0.929,1.12,1.15
CCSC(=O)N1CCCCCC1 [Molinate],0.998,0.899,0.905,1.04,1.8
CCCSP(=O)(OCC)Oc1ccc(Br)cc1Cl (stereo not given) [Profenofos],0.9,0.888,0.969,1,0.894
O=C(O)c1nc(Cl)ccc1Cl [Clopyralid],0.962,0.828,0.985,1,1.8
CC(Oc1ccc(Cl)cc1Cl)C(=O)O (stereo not given) [Dichlorprop],0.843,0.959,0.959,1.04,1.6
CN(C)C(=S)[S-].[Na+] [Sodium dimethyldithiocarbamate],–,0.974,1.07,0.874,1.06
COc1cc(Cl)c(OC)cc1Cl [Chloroneb],0.913,0.991,1.07,1.06,1.91
COc1nc(NC(C)C)nc(NC(C)C)n1 [Prometon],0.865,0.628,0.707,1.02,1.41
CCOc1nc(F)cc2nc(S(=O)(=O)Nc3c(Cl)cccc3Cl)nn12 [Diclosulam],0.684,0.741,1.03,0.878,0.911
CC1(C)C(C=C(Cl)Cl)C1C(=O)OC(C#N)c1ccc(F)c(Oc2ccccc2)c1 (stereo not given) [Cyfluthrin],1.01,1.31,1.27,0.975,1.1
Cc1ccc(/N=C/N(C)/C=N/c2ccc(C)cc2C)c(C)c1 [Amitraz],1.29,1.17,1.06,1.21,0.0374
O=C(NC(=O)c1c(F)cccc1F)Nc1cc(Cl)c(OC(F)(F)C(F)F)c(Cl)c1 [Hexaflumuron],–,0.601,0.604,0.441,0.493
Brc1ccc(Oc2ccccc2)cc1 [p-Bromodiphenyl ether],–,0.896,0.914,0.837,0.987
Oc1ccc2ccc3cccc4ccc1c2c34 [1-Hydroxypyrene],–,1.01,1.06,1.09,0.811
Cc1ccc([N+](=O)[O-])cc1N [2-Methyl-5-nitroaniline],–,1.11,1.21,1.15,0.978
